Measured values: PubChem BioAssay (NCATS)
Inconclusive results are not listed. Activity calls are given as the source filed them. Calls follow the shape of the dose curve; as a rule, active = well fitted curve in the direction sought with a large enough effect; inconclusive = small, poorly fitted or top-dose-only effect, or another doubt; inactive = no such curve, though single readings can be large; an effect the other way counts as inactive or inconclusive.

Tests used:
[1] = test system: Zika virus NS2B-NS3 protease (linked construct); experiment: Primary screen NINDS Rhodamine qHTS for Zika virus inhibitors (AID 1347160); also: nearly all actives have a fitted effect of over 55% in size
Method in brief: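 Each compound, titrated, sat 15 min with 25 nM linked protease before 1.5 microM Rhodamine110 substrate went in. Fluorescence gain over the next 15 min, in pH 8.0 Tris with Tween 20, gave Hill-fitted curves.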

[2] = OV-KATE Cancer Cell Toxicity qHTS against the NCATS CANVASS Library (AID 1347345)
Method in brief: (§1)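 Bortezomib titration and single-dose wells served as plate controls. Test compounds, 11 points, acted on 1000 cells/well for 72 h at 37 degrees C; CellTiter-Glo luminescence quantified remaining viable cells.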

[3] = HPAF-II Cancer Cell Toxicity qHTS against the NCATS CANVASS Library (AID 1347346); also: series mostly up to about 38 µM; nearly all actives have a fitted effect of over 55% in size
Method in brief: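 First, HPAF-II cells are plated (1000 cells/well) and held 4 h at 37 degrees C. Next, compounds are pin-transferred as an 11-point series. After 72 h, CellTiter-Glo is added and luminescence measured.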

[4] = UWB1.289 Cancer Cell Toxicity qHTS against the NCATS CANVASS Library (AID 1347347); also: series mostly up to about 38 µM; nearly all actives have a fitted effect of over 60% in size
Method in brief: as §1

[5] = OV-SAHO Cancer Cell Toxicity qHTS against the NCATS CANVASS Library (AID 1347348); also: series mostly up to about 38 µM; nearly all actives have a fitted effect of over 55% in size
Method in brief: as §1

[6] = Panc-1005 Cancer Cell Toxicity qHTS against the NCATS CANVASS Library (AID 1347349); also: series mostly up to about 38 µM; nearly all actives have a fitted effect of over 60% in size
Method in brief: as §1

[7] = SW1088 Cancer Cell Toxicity qHTS against the NCATS CANVASS Library (AID 1347350); also: nearly all actives have a fitted effect of over 75% in size
Method in brief: as §1

[8] = U-118MG Cancer Cell Toxicity qHTS against the NCATS CANVASS Library (AID 1347351); also: series mostly up to about 38 µM
Method in brief: as §1

[9] = COV-362 Cancer Cell Toxicity qHTS against the NCATS CANVASS Library (AID 1347352); also: series mostly up to about 38 µM
Method in brief: (§2)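 First, 1000 cells go into each well and rest for 4 hours. Next, an 11-point dilution range is pinned in. Plates then incubate 72 hours before CellTiter-Glo addition and luminescence reading.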

[10] = A2780 Cisplatin Sensitive Ovarian Cancer Cell Toxicity qHTS against the NCATS CANVASS Library (AID 1347353); also: nearly all actives have a fitted effect of over 60% in size
Method in brief: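 Cells are plated at 750 per well and rest for 4 hours. Compounds are added across eleven concentrations, and incubated 72 hours before ATP is quantified by luminescence.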

[11] = UWB1.289-WTBRCA1 Cancer Cell Toxicity qHTS against the NCATS CANVASS Library (AID 1347354)
Method in brief: as §2

[12] = HEK-293 Cancer Cell Toxicity qHTS against the NCATS CANVASS Library (AID 1347355); also: series mostly up to about 46 µM; nearly all actives have a fitted effect of over 65% in size
Method in brief: as §2

[13] = HPAF-II 24hr Apoptosis Induction qHTS against the NCATS CANVASS Library (AID 1347356)
Method in brief: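 Cells seeded at 500 per well, then compounds pin-transferred in an 11-point concentration series. After 24 hours at 37 degrees C, Caspase-Glo 3/7 was added and luminescence measured following 15 min at room temperature.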

[14] = HEK293 18hr Apoptosis Induction qHTS against the NCATS CANVASS Library (AID 1347357)
Method in brief: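 Cells seeded at 500/well in DMEM + 10% FBS. Compounds pinned, 11 concentrations. 18 h, 37 degrees C/5% CO2. Caspase-Glo 3/7 added, 15 min RT dark, luminescence read.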

[15] = HPAF-II 12hr Apoptosis Induction qHTS against the NCATS CANVASS Library (AID 1347358)
Method in brief: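 Cells plated at 500 per well are dosed with compound and incubated 12 hours at 37 degrees C. Caspase-Glo 3/7 reagent is added and, after 15 min at room temperature, luminescence proportional to caspase activity is measured.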

[16] = HEK293 24hr Apoptosis Induction qHTS against the NCATS CANVASS Library (AID 1347359)
Method in brief: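 Caspase-3/7 activation measured as luminescence from the DEVD-based Caspase-Glo reagent, 15 min at room temperature, following 24-hour compound treatment of HEK293 cells.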

[17] = HEK293 12hr Apoptosis Induction qHTS against the NCATS CANVASS Library (AID 1347361)
Method in brief: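 Cells are seeded, dosed with an 11-point compound series and incubated 12 hours. Caspase-3/7 activity is detected by luminescent DEVD-substrate reagent after 15 minutes at room temperature.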

[18] = molecular target: Luciferin 4-monooxygenase (Photinus pyralis) (UniProt P08659); experiment: Firefly luciferase counterscreen qHTS: Assay Interference Panel against the NCATS CANVASS Library (AID 1347363); also: series mostly up to about 57 µM
Method in brief: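 Luminescence inhibition readout: compounds (11-point qHTS) sat 15 min at room temperature with substrate mix (0.013 mM luciferin and ATP), then firefly luciferase was added and signal read 5 min later.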

[19] = SDT Cancer Cell Toxicity qHTS against the NCATS CANVASS Library (AID 1347365);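 also: SDT canine glioma cells 500 per well in 1536 well plates; series mostly up to about 46 µM; nearly all actives have a fitted effect of over 60% in size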
Method in brief: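 Cytotoxicity is measured from cellular ATP: compounds in an 11-point concentration series are pinned onto SDT cells, incubated 72 hr at 37C, then CellTiterGlo is added and luminescence read.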

[20] = KB-3-1 Cancer Cell Toxicity qHTS against the NCATS CANVASS Library (AID 1347366); also: series mostly up to about 46 µM; nearly all actives have a fitted effect of over 75% in size
Method in brief: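 Luminescence from CellTiter-Glo (10 min, room temperature) measured KB-3-1 viability after 72 hr compound exposure at 37C. Cells were seeded at 500/well and tested in an 11-point series.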

[21] = qHTS for ATAD5 Agonist screened against the NCATS CANVASS Library (AID 1347367);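 also: luciferase reporter driven by ATAD5 which rises upon DNA damage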
Method in brief: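 HEK293T-ATAD5 luc reporter; 2000 cells/well; 5hr settle; cpd 11-pt qHTS; 16hr 37C 5% CO2 dark; viability by CellTiter-Fluor (AFC fluorescence); then luciferase luminescence, 30min RT.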

[22] = G06 Cancer Cell Toxicity qHTS against the NCATS CANVASS Library (AID 1347368)
Method in brief: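 Cells were plated at 500 per well, then compounds were added over an 11-point range. After 72 hr at 37C, CellTiterGlo was added and luminescence measured as ATP content.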

[23] = MCF7 Cancer Cell Toxicity qHTS against the NCATS CANVASS Library (AID 1347369); also: series mostly up to about 46 µM
Method in brief: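 Cells seeded at 500/well, then compound pinned. Plates incubated 72 hr at 37C, 5% CO2. CellTiterGlo added; luminescence read.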

[24] = qHTS for ATAD5 Antagonist screened against the NCATS CANVASS Library (AID 1347370);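 also: HEK293T cells carrying an ATAD5 luciferase reporter co-treated with 10 µM 5-fluorouridine; series mostly up to about 46 µM; nearly all actives have a fitted effect of over 65% in size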
Method in brief: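 Compounds (11-point) co-dosed with 10 µM 5-FUrd for 16 h at 37 °C onto HEK293T-ATAD5 luciferase reporter cells. Viability measured by CellTiter-Fluor fluorescence, then ATAD5 reporter signal by luminescence.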

[25] = J3T Cancer Cell Toxicity qHTS against the NCATS CANVASS Library (AID 1347371);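 also: J3T is a canine glioma cancer cell line seeded at 500 cells per well; series mostly up to about 46 µM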
Method in brief: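 Luminescence from CellTiterGlo, reporting cellular ATP, serves as the viability measure after 72 hr compound treatment of J3T canine glioma cells seeded at 500 cells/well.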

[26] = molecular target: Nuclear receptor subfamily 1 group I member 3 (Homo sapiens) (UniProt Q14994); experiment: qHTS for Constitutive Androstane Receptor (CAR) Antagonist screened against the NCATS CANVASS Library (AID 1347372);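 also: cells stimulated with 50 nM CITCO agonist so inhibition reflects antagonism; series mostly up to about 46 µM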
Method in brief: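 Antagonist mode: compound added alongside 50 nM CITCO to HepG2-hCAR-CYP2B6 reporter cells, 24hr at 37C. Viability by CellTiter-Fluor fluorescence, then CAR-driven luciferase by ONE-Glo luminescence.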

[27] = molecular target: Nuclear receptor subfamily 1 group I member 3 (Homo sapiens) (UniProt Q14994); experiment: qHTS for Constitutive Androstane Receptor (CAR) Agonist screened against the NCATS CANVASS Library (AID 1347373);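 also: every well also contained 1.5 µM PK11195 alongside the test compound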
Method in brief: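 Cells were plated and allowed to attach for 4hr, then dosed with compound in an 11-point series alongside 1.5uM PK11195. After 24hr at 37C, viability was measured fluorometrically and CAR-driven CYP2B6 reporter luminescence was recorded.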

[28] = qHTS for Hypoxia signaling pathway (HIF-1) antagonists against the NCATS CANVASS Library (AID 1347374)
Method in brief: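 Antagonism scored as loss of CoCl2-driven (60 uM stock added) HRE beta-lactamase signal, read by CCF4 FRET at 460/530 nm. Compounds were tested in an 11-point series on ME-180 reporter cells for 17 hrs at 37C, with parallel CellTiter-Glo cytotoxicity.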

[29] = qHTS for Hypoxia signaling pathway (HIF-1) agonists against the NCATS CANVASS Library (AID 1347375)
Method in brief: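 Cells plated and rested 5 h, compounds pinned in DMSO across 11 concentrations, incubated 17 h at 37C, loaded with CCF4-AM for 2 h, fluorescence read at 460 and 530 nm, then CellTiter-Glo luminescence measured for viability and normalization.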

[30] = 10-beta competent E. coli microbial cell viability qHTS against the NCATS CANVASS Library (AID 1347376); also: series mostly up to about 46 µM
Method in brief: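 Bacterial suspension diluted to 0.2 OD was dosed with compounds, 11-point series, then held overnight at 37C. BacTiter-Glo reagent was added, and after 20 min at room temperature ATP-dependent luminescence was measured.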

[31] = DH5-alpha competent E. coli microbial cell viability qHTS against the NCATS CANVASS Library (AID 1347377); details: outcome: dose series up to 46.1 µM unless noted
Method in brief: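 Bacteria were dispensed at 0.2 OD, then compounds were pin-transferred. Plates were incubated overnight at 37C, after which BacTiter-Glo was added and luminescence measured 20 min later.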

[32] = qHTS for Inflammasome Signaling Inhibitors: IL-1-beta AlphaLISA screen against the NCATS CANVASS Library (AID 1347379);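 also: human THP-1 cells primed with LPS then triggered with ATP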
Method in brief: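 Secreted IL-1B from human THP-1 cells quantified by AlphaLISA 16 hr after compound addition (final up to 57.5 uM). A 1 hr compound pretreatment preceded inflammasome activation with 250 ng/mL LPS plus 1.25 mM ATP (final).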

[33] = qHTS for Antimalaria activity screened against the NCATS CANVASS Library (AID 1347380);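 also: Plasmodium falciparum strain Dd2 asexual parasites grown in red blood cells; series mostly up to about 29 µM; nearly all actives have a fitted effect of over 40% in size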
Method in brief: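 Compounds are titrated over 11 concentrations onto Dd2 parasite cultures (0.3% parasitemia, 2.5% hematocrit). Growth over 72 h at 37C in low oxygen is measured as SYBR Green DNA fluorescence after lysis.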

[34] = Inflammasome Signaling qHTS Counterscreen: IL-1-beta AlphaLISA counterscreen against the NCATS CANVASS Library (AID 1347381);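 also: cell-free check with purified IL-1β in medium and no THP-1 cells; series mostly up to about 57 µM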
Method in brief: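 Purified IL-1-beta (4 pg/well) + compound, 11-pt conc. series; acceptor beads 6 ug/mL + biotin-Ab 0.6 nM final, 1 h RT; SA-donor 24 ug/ml final, 30 min dark RT; read ex 680/em 615.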

[35] = Cytotoxicity qHTS for assessment of Hepg2 cells membrane integrity screened against the NCATS CANVASS Library (AID 1347387)
Method in brief: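 Cells were seeded at 2000 per well and left overnight to attach. Compounds were pin-transferred to give 0.59 nM - 46 uM in an 11-point series and incubated 5 hr at 37C. CytoTox-ONE reagent was added and, after 10 min at room temperature, fluorescence (ex 560, em 590 nm) was read.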

[36] = qHTS for Activators of p53 Stress Response Pathway screened against the NCATS CANVASS Library (AID 1347388)
Method in brief: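 Beta-lactamase reporter driven by p53 response elements in HCT-116 cells, read as the 460 nm/530 nm emission ratio after CCF4 loading, following 16 h of exposure to an 11-point series. Cell viability was measured in the same wells by CellTiter-Glo luminescence.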

[37] = qHTS assay for small molecule disruptors of mitochondrial membrane potential screened against the NCATS CANVASS Library (AID 1347389)
Method in brief: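 Mitochondrial depolarization in HepG2 cells is scored as a falling aggregate-to-monomer fluorescence ratio after 1 hr compound exposure and 30 min staining with Mito-MPS dye at 37C, each compound tested as an 11-point titration.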

[38] = Secretion counterscreen for inhibitors of the SERCaMP assay screened against the NCATS CANVASS Library (AID 1347390);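 also: light from luciferase secreted into medium read as a measure of general secretion; series mostly up to about 77 µM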
Method in brief: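 SH-SY5Y-GLuc STOP cells; 4 h attach; cpds 0.001 - 77 uM (qHTS, 11 pts), 20 h 37C/5% CO2; coelenterazine in glow buffer; luminescence, 5 s exposure.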

[39] = qHTS for activators of Nrf2/ARE signaling pathway screened against the NCATS CANVASS Library (AID 1347391); also: nearly all actives have a fitted effect of over 60% in size
Method in brief: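 Beta-lactamase reporter signal, read as 460 and 530 nm emission under 405 nm excitation after 2 h CCF4 loading, reflected ARE activation in HepG2 cells treated 16 h with an 11-point series.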

[40] = qHTS for inhibitors of ER calcium dysfunction: SERCaMP assay screened against the NCATS CANVASS Library (AID 1347393);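 also: series mostly up to about 77 µM; lower secreted reporter signal means inhibitor of ER calcium depletion; nearly all actives have a fitted effect of over 40% in size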
Method in brief: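 Thapsigargin-induced ER calcium depletion drives GLuc-SERCaMP secretion from SH-SY5Y cells; compounds given 16 h beforehand were scored by lowered coelenterazine luminescence after 4 h challenge.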

[41] = qHTS for inhibitors of Wild type Zika virus screened against the NCATS CANVASS Library (AID 1347396);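 also: ATP luminescence of surviving cells so rescue from viral cell killing; series mostly up to about 46 µM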
Method in brief: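 Vero 766 (African green monkey) cells, 1000 per well, attached overnight, then compounds were added in an 11-point series before wild-type Zika virus infection. After 72 h at 37C, cell viability was read as CellTiter Glo luminescence.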

[42] = Viability qHTS for inhibitors of the SERCaMP assay screened against the NCATS CANVASS Library (AID 1347400); also: series mostly up to about 92 µM; nearly all actives have a fitted effect of over 70% in size
Method in brief: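 Seed SH-SY5Y-GLuc SERCaMP MJH297 cells at 1000 per well, incubate 4 h, add compounds across an 11-point range, incubate 48 h at 37C, then add CellTiter-Glo and read luminescence.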

[43] = Redox Reaction Profiling qHTS: Assay Interference Panel against the NCATS CANVASS Library (AID 1347401)
Method in brief: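 Redox-cycling liability assessed as DTT-driven conversion of resazurin (5 uM, with 200 uM DTT, HEPES pH 7.3) to fluorescent resorufin. Fluorescence at 525/598 nm measured initially and after 15 min dark incubation.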

Measured: Potency

Nuclear receptor subfamily 1 group I member 3 (Homo sapiens), sequence (Q14994 whole entry, looked up): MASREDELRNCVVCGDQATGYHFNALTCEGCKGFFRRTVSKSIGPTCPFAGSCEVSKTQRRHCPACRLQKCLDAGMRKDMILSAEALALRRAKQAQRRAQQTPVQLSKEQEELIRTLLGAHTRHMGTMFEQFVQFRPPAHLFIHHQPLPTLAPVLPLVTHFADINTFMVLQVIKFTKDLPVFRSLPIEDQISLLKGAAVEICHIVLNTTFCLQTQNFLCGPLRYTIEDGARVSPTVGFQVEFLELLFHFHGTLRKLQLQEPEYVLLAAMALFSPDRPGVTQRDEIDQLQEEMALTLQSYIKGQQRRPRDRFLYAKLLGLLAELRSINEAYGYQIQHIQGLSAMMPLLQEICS
Luciferin 4-monooxygenase (Photinus pyralis), sequence (P08659 whole entry, looked up): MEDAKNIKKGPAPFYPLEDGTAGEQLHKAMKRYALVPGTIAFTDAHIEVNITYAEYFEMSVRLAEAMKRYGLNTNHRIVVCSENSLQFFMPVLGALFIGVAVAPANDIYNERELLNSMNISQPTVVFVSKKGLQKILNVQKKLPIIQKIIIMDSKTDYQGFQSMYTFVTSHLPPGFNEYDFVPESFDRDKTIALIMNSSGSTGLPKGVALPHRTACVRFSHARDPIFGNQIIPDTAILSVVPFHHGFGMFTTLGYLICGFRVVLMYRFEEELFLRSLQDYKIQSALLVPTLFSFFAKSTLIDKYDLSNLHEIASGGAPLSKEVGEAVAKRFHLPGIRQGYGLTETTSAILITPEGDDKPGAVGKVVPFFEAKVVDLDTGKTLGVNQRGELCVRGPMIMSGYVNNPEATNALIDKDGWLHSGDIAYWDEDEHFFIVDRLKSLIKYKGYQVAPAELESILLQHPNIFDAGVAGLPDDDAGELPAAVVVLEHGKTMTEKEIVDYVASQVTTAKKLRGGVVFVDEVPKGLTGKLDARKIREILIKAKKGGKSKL

C[C@@]12C[C@@H](C[C@H]3C(=O)O[C@@H](c4ccoc4)[C@H](OC(=O)c4ccccc4)[C@@H]31)OC2=O
inactive: [1] | [2] | [3] | [4] | [5] | [6] | [7] | [8] | [9] | [10] | [11] | [12] | [13] | [14] | [15] | [16] | [17] | [18] | [19] | [20] | [21] | [22] | [23] | [24] | [25] | [26] | [27] | [28] | [29] | [30] | [31] | [32] | [33] | [34] | [35] | [36] | [37] | [38] | [39] | [40] | [41] | [42] | [43]
